# Active and inactive are the calls of the source.
# Key:
# [1] = test system: Plasmodium falciparum Sir2 (PF13_0152, Sir2A); assay: Plasmodium falciparum Sir2A binding compounds – biochemical, small-molecule microarray, 635 nm fluorescence, primary screen (AID 1098); conditions: fluorescence 635 nm, higher = more signal;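 also: score merges spot fluorescence intensity with its signal-to-noise ratio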
# [2] = probe aDKK1 binding to arrayed compounds – biochemical, biotinylated probe, 635/667 nm fluorescence, primary screen (AID 1099); conditions: small-molecule microarray, higher = more signal;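 also: score merges 667nm spot fluorescence with signal to noise across triplicate slides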
# [3] = probe aCHRDL2 binding to arrayed compounds – biochemical, biotinylated probe, 635/667 nm fluorescence, primary screen (AID 1100); conditions: small-molecule microarray, higher = more signal
# [4] = change in splice reporter luminescence, either direction, cell-based, HEK293, spliceosome inhibition project, primary screen (AID 1101); conditions: HEK293 splicing luciferase reporter, 24 h, higher = more signal, called active from +8 up or from −8 down;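 also: HEK293 cells carrying a splicing-competent luciferase reporter gene; test concentration not given here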
# [5] = target: Fibroblast growth factor 10 (Homo sapiens) (UniProt O15520); assay: compounds binding fibroblast growth factor 10 – biochemical, small-molecule microarray, 635 nm fluorescence, primary screen (AID 1102); conditions: FGF10 binding, fluorescence 635 nm, higher = more signal
# [6] = test system: glycogen synthase kinase-3 (GSK3A per assay name; protocol says GSK3B); assay: compounds binding glycogen synthase kinase-3 – biochemical, small-molecule microarray, 635 nm fluorescence, GSK3A, primary screen (AID 1103); conditions: fluorescence 635 nm, higher = more signal; also: the record names both GSK3A and GSK3B
# [7] = target: Epidermal growth factor receptor (Homo sapiens) (UniProt P00533); assay: compounds binding epidermal growth factor receptor – biochemical, small-molecule microarray, 635 nm fluorescence, primary screen (AID 1104); conditions: EGFR binding, higher = more signal;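 also: score merges 667 nm emission intensity with spot signal to noise over triplicate slides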
# [8] = target: Follistatin-related protein 3 (Homo sapiens) (UniProt O95633); assay: compounds binding follistatin-related protein 3 – biochemical, small-molecule microarray, 635 nm fluorescence, primary screen (AID 1105); conditions: FSTL3 binding, higher = more signal;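 also: score merges emission near 667 nm and signal to noise per printed spot across three slides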
# [9] = target: Dickkopf-related protein 1 (Homo sapiens) (UniProt O94907); assay: small molecules binding DKK1 protein – biochemical, small-molecule microarray, 635 nm fluorescence scan, primary screen (AID 1106); conditions: higher = more signal;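 also: score merges emission near 667 nm with signal to noise over three replicate slides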
# [10] = test system: Inhibin beta A chain (activin A); assay: small molecules binding activin A – biochemical, small-molecule microarray, 635 nm fluorescence scan, primary screen (AID 1107); conditions: INHBA, higher = more signal;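 also: mouse activin A protein probed at 4.33 µg/mL on printed slides; score merges bound-protein fluorescence near 667 nm with spot signal-to-noise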
# [11] = test system: Human papillomavirus type 1a protein E7 (residues 44-93); assay: small molecules binding HPV E7 44-93 – biochemical, small-molecule microarray, residues 44-93, 635 nm fluorescence, primary screen (AID 1108); conditions: fluorescence 635 nm, higher = more signal;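 also: E7 fragment applied at 1 µg/mL in TBST for 1 h at 4 C; score combines spot fluorescence with its signal to noise ratio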
# [12] = hepatitis C replication reporter changes, two-sided – Huh7 cells, luciferase reporter, HCV replication inhibitor project, primary screen (AID 1109); conditions: Huh7 HCV replicon luciferase reporter, 48 h; higher = more signal;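 also: huh7 hepatoma cells harbouring a luciferase neomycin HCV replicon reporter; luciferase luminescence as measure of HCV replicon replication; test concentration not given here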
# [13] = target: Left-right determination factor 2 (Homo sapiens) (UniProt O00292); assay: small molecules binding LEFTY2 protein – biochemical, small-molecule microarray, 635 nm fluorescence scan, primary screen (AID 1110); conditions: higher = more signal
# [14] = target: Calmodulin-1 (Homo sapiens) (UniProt P0DP23); assay: small molecules binding calmodulin-1 with EGTA – biochemical, small-molecule microarray, Cy5-labelled CALM1, profiling panel (AID 1111); conditions: Cy5-CALM1 binding fluorescence, higher = more signal;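 also: labelled calmodulin applied in Tris saline Tween buffer holding calcium plus EGTA and DTT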
# [15] = target: Calmodulin-1 (Homo sapiens) (UniProt P0DP23); assay: small molecules binding Ca-loaded calmodulin-1 – biochemical, small-molecule microarray, Cy5-labelled CALM1, plus calcium, artefact control for SMM control-protein annotation, profiling panel (AID 1112); conditions: Cy5-CALM1 binding fluorescence, higher = more signal;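 also: score merges spot fluorescence with signal to noise from triplicate slides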
# [16] = probe aWnt5a binding to arrayed compounds – biochemical, biotinylated probe, 635/667 nm fluorescence, primary screen (AID 1113); conditions: small-molecule microarray, higher = more signal;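 also: score merges 667 nm fluorescence intensity with signal-to-noise per printed feature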
# [17] = probe aShh binding to arrayed compounds – biochemical, biotinylated probe, 635/667 nm fluorescence, primary screen (AID 1114); conditions: small-molecule microarray, higher = more signal;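 also: probe is biotin-labelled aShh protein from a stem cell growth factor screen; measures binding of labelled protein to compounds printed on the slide; score merges feature fluorescence at 667 nm with signal-to-noise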
# [18] = probe aNog binding to arrayed compounds – biochemical, biotinylated probe, 635/667 nm fluorescence, primary screen (AID 1115); conditions: small-molecule microarray, higher = more signal;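 also: probe is biotinylated aNog protein used at 0.15 µg/mL for 1 h at 4 C; z-score combines 667 nm fluorescence of each spot with its signal to noise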
# [19] = target: Torsin-1A-interacting protein 1 (Homo sapiens) (UniProt Q5JTV8); assay: compound microarray binding of lysate hLAP1 – cell lysate, small-molecule microarray, COS7 lysate, 635/667 nm fluorescence, primary screen (AID 1116); conditions: 635 nm fluorescence, higher = more signal
# [20] = target: Alpha-bungarotoxin (Bungarus multicinctus) (UniProt P60615); assay: compounds binding labelled alpha-BTX control protein – biochemical, small-molecule microarray, Alexa647 label, 635/667 nm fluorescence, artefact control for SMM control protein annotation, profiling panel (AID 1117); conditions: alpha-BTX-A647 binding fluorescence, higher = more signal
# Sequence of Alpha-bungarotoxin (Bungarus multicinctus) (P60615 whole entry, looked up): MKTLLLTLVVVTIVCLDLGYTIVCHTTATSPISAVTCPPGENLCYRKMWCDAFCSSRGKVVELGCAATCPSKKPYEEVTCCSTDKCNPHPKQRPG
# Sequence of Left-right determination factor 2 (Homo sapiens) (O00292 whole entry, looked up): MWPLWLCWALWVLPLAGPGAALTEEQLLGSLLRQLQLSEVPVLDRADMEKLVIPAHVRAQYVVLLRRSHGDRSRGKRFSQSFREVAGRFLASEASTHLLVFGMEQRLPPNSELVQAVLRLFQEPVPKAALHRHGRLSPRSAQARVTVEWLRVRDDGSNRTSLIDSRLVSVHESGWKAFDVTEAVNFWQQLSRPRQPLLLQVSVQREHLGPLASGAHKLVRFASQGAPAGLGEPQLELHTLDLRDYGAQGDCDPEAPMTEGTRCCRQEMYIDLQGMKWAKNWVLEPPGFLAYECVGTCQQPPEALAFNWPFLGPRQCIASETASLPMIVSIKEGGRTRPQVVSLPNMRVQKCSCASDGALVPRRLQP
# Sequence of Dickkopf-related protein 1 (Homo sapiens) (O94907 whole entry, looked up): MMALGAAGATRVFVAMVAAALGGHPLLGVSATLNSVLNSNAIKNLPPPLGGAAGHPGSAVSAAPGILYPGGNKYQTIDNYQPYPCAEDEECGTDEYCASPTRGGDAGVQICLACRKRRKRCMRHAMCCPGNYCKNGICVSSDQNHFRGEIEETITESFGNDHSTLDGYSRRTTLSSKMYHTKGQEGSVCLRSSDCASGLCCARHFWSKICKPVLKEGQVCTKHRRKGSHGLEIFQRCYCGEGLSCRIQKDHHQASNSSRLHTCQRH
# Sequence of Torsin-1A-interacting protein 1 (Homo sapiens) (Q5JTV8 whole entry, looked up): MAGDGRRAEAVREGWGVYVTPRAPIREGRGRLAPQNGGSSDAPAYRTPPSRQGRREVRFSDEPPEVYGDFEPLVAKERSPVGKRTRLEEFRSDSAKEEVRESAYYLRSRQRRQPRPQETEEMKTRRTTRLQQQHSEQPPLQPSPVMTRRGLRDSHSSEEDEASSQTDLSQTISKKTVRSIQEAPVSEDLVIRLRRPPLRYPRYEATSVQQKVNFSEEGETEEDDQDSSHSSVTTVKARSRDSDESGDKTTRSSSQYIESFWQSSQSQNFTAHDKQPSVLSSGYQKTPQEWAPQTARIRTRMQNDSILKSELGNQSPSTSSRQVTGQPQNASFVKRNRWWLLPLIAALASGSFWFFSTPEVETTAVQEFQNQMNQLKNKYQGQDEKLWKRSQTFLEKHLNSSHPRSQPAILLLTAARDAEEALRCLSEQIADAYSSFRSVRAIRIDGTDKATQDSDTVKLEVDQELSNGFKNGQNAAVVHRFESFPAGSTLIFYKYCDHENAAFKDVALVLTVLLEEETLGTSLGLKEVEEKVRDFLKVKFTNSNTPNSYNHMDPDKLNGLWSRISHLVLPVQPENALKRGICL
# Sequence of Epidermal growth factor receptor (Homo sapiens) (P00533 whole entry, looked up): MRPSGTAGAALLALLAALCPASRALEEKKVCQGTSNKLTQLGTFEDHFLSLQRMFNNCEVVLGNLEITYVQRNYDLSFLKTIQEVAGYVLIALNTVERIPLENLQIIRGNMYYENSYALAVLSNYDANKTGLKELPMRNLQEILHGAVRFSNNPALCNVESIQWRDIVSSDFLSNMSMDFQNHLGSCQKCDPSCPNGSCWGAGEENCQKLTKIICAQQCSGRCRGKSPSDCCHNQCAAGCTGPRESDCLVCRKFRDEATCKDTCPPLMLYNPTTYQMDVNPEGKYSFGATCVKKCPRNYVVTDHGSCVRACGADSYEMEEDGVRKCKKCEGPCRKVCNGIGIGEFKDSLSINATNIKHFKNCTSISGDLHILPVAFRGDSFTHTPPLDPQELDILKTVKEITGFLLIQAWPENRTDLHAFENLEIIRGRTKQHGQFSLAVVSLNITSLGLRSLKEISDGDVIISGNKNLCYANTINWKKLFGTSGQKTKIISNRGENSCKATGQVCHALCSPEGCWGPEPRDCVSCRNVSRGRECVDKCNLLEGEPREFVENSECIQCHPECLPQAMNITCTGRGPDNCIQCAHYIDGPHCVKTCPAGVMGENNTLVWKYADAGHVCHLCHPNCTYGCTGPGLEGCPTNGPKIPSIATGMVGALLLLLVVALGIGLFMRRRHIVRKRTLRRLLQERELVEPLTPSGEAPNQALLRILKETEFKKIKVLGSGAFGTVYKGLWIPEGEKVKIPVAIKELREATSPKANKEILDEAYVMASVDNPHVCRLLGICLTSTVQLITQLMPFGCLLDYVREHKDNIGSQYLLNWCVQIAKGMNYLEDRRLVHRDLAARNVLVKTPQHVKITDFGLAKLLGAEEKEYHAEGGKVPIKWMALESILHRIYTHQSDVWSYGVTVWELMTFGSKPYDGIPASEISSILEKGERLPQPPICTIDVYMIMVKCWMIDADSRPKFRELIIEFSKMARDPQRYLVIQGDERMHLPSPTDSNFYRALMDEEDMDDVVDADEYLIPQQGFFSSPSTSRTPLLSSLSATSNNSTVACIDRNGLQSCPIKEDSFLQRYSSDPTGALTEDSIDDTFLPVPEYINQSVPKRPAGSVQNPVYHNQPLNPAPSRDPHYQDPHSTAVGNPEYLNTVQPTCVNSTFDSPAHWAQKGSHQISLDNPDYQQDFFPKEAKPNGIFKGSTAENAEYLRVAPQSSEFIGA
# Sequence of Follistatin-related protein 3 (Homo sapiens) (O95633 whole entry, looked up): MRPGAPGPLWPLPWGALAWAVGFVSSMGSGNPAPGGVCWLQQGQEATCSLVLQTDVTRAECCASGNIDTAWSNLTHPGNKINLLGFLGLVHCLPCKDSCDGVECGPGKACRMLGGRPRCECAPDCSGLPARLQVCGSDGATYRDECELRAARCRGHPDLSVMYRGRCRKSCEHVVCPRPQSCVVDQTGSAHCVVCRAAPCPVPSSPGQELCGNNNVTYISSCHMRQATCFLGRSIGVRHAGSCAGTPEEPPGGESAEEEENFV
# Sequence of Fibroblast growth factor 10 (Homo sapiens) (O15520 whole entry, looked up): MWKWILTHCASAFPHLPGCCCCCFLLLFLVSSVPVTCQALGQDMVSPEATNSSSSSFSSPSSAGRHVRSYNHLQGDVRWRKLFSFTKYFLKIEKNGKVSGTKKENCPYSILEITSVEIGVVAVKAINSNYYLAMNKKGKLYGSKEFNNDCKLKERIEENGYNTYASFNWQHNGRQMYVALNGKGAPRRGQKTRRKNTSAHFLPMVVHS
SMILES,composite z-score [1],composite z-score [2],composite z-score [3],z-score [4],composite z-score [5],composite z-score [6],composite z-score [7],composite z-score [8],composite z-score [9],composite z-score [10],composite z-score [11],z-score [12],composite z-score [13],composite z-score [14],composite z-score [15],composite z-score [16],composite z-score [17],composite z-score [18],composite z-score [19],composite z-score [20]
CC(CCN1CCCc2nc(C)c(C)cc21)=NO[C@@H](C)c1cc(-c2c(C)cc(C)cc2C)no1,0.739,0.0311,-0.648,-0.408 (inactive),0.322,0.525,-0.0398,0.293,0.41,0.881,0.788,-0.414,0.231,0.446,-0.17,-0.101,0.0952,0.173,0.601,0.494
O=C1C=C[C@@H](O)[C@@H]2[C@@H]3C(=O)N(c4ccc(F)cc4F)C(=O)[C@@H]3CC[C@@H]12,0.519,-0.241,-0.43,-1.21 (inactive),0.925,0.39,0.462,0.39,0.664,-1.12,0.229,-0.578,0.237,0.269,-0.282,-0.0405,-0.153,-0.252,0.804,0.0764
C[C@H]1CC[C@H]2C(=O)O[C@H](COc3ccc(C(C)(C)C)cc3)CN2[C@@H]1c1ccc(Br)cc1,0.926,-0.143,-0.0663,0.134 (inactive),0.0311,0.102,-0.0022,-0.156,-0.189,0.0563,0.179,-0.145,-0.281,1,0.101,-0.139,-0.0548,0.0051,0.303,1.15
COC(=O)NCC=Cc1nc(CCCO)co1,0.439,-0.414,-0.576,0.566 (inactive),0.534,0.926,0.581,0.887,0.617,0.163,0.722,-0.0343,0.493,-0.368,-0.98,-0.0462,0.0141,-0.137,0.116,-0.498
COC(=O)CC=C[C@@H](C)[C@@H](C=NO[C@@H](C)c1cn([C@H](CO)Cc2ccccc2)nn1)NS(=O)(=O)c1ccc(C)cc1,1.18,-0.0838,-0.668,-0.83 (inactive),0.582,0.252,0.519,0.449,0.47,0.408,-0.0476,-0.858,0.739,-0.598,-0.531,0.0077,-0.0977,0.143,0.258,-0.331
CC(=O)OC[C@H]1OC(ON=CC[C@@H]2C=C[C@H](OC(C)=O)[C@@H](COC(C)=O)O2)[C@H](OC(C)=O)[C@@H](OC(C)=O)[C@@H]1OC(C)=O (stereo not given in full),0.119,-0.0393,0.265,0.632 (inactive),0.384,0.0032,0.261,-0.368,-0.416,-2.75,0.781,-0.3,0.624,-0.0804,-0.819,-0.0957,-0.154,-0.144,-0.0191,-0.461
COc1cc(O)c(C(=O)C=Cc2ccc3c(c2)OCO3)c(OC)c1,0.188,-0.323,-0.379,-0.00405 (inactive),0.772,-0.729,-0.229,-0.0642,0.115,0.551,-2.33,-1.53,-0.143,0.283,-0.582,0.0438,-0.332,-0.219,-0.289,0.825
CCOC(=O)C1=NO[C@]2(C=C(Br)C3(OCCCO3)[C@H]3O[C@H]32)C1,-0.695,-0.32,-0.274,0.437 (inactive),0.18,-0.512,-0.203,-0.425,-0.123,0.549,-1.53,0.426,0.306,-1.04,-0.175,-0.161,-0.0879,0.341,0.194,0.477
C#CCCCON=C1C[C@@H](O)[C@@H](O)[C@@H]2[C@@H]3C(=O)N(CCC(=O)OCC)C(=O)[C@@H]3CC[C@H]12,1,0.286,-0.491,-1.79 (inactive),0.628,0.814,0.542,1.16,0.389,-0.422,0.0844,0.283,0.387,1.16,0.221,-0.13,0.172,-0.253,0.544,0.401
O=c1n(Cc2cc3c(cc2Cl)OCO3)c(=O)n2n1CC[C@@H]1C(=NOCc3ccccc3)[C@H]3O[C@H]3[C@@H](O)[C@@H]12,0.172,0.87,-0.546,-1 (inactive),0.531,0.432,0.452,0.587,0.669,0.111,0.439,0.51,0.582,0.0528,-0.827,-0.152,-0.34,-0.519,0.157,-0.0536
COC(=O)CC=C[C@@H](C)[C@@H](C=NO[C@H](C)c1cn([C@@H]2COC[C@H]2O)nn1)NS(=O)(=O)c1ccc(C)cc1,0.163,-0.268,-0.57,-0.0248 (inactive),0.43,0.427,0.59,0.746,1.07,0.216,-0.12,-0.483,0.722,-0.0535,-0.646,-0.144,-0.237,-0.246,0.0982,-0.361
COc1cccc([C@H]2Oc3ccc(OC)cc3C(=NOC[C@@H](O)COCc3ccco3)[C@@H]2O)c1,-0.12,-0.644,-0.798,-0.469 (inactive),-0.0458,-0.754,-1.44,-1.3,0.13,1.29,-0.593,-1.04,-0.159,-2.33,-2.08,-0.278,-0.372,-0.539,-0.889,-0.799
CCCCC#C[C@@H]1C=C[C@H](Oc2cc(OC)c(OC)c(OC)c2)[C@@H](COC(=O)OCC)O1,0.589,-0.328,-0.619,-0.696 (inactive),0.306,-0.682,0.0389,-0.203,0.514,0.444,-0.709,-0.548,0.144,-0.659,-0.986,-0.124,-0.276,-0.158,0.0606,0.624
CCOC(=O)[C@H](Cc1ccccc1)NC(=O)CCC1CC(OC(=O)NCCc2ccc(F)cc2)CC2(CCCC(COC(=O)NCCOC)O2)O1 (stereo not given in full),0.637,0.765,-0.504,0.371 (inactive),0.984,0.614,0.856,0.969,1.13,0.163,1.4,0.686,0.529,0.276,-0.109,-0.116,0.131,0.0853,0.979,0.574
O=C1C[C@@H](O)[C@@H](O)[C@@H]2[C@@H]3C(=O)N(c4cccc(Oc5ccccc5)c4)C(=O)[C@@H]3CC[C@H]12,0.326,-0.18,-0.709,0.218 (inactive),0.595,0.572,0.573,0.814,0.846,-0.173,-0.252,0.33,0.43,0.118,-0.294,-0.128,-0.366,-0.341,0.132,0.62
O=C1[C@H]2[C@H]3[C@H](O)[C@H](O)CC(=NOCc4ccccc4)[C@@H]3CC[C@H]2C(=O)N1Cc1ccc2c(c1)OCO2,0.0183,-0.225,-0.453,0.631 (inactive),0.32,-0.0163,0.317,0.517,0.472,0.45,0.0666,-0.276,0.517,-0.206,-0.211,-0.091,-0.154,-0.23,0.366,0.576
C#CCCCON=C1C[C@@H](O)[C@@H](O)[C@@H]2[C@@H]3C(=O)N(C(C)(C)C)C(=O)[C@@H]3CC[C@@H]12,0.856,1.19,1.28,0.624 (inactive),-0.624,-0.545,-0.306,-0.576,-1.1,0.477,0.0592,1.17,-0.442,-0.389,-0.165,-0.0721,-0.338,0.305,0.805,0.323

# From PubChem BioAssay
